Screening data as filed in PubChem.
Most compounds without a hit are left out; they make up all but 21% or so of the library.
NS1 function inh = influenza NS1 inhibition; 270,000 compounds, 0.4% hits; Potency, µM (highest dose often 46.1 µM), without a hit: top-dose activity, positive = more growth; AID 2326; calls by dose curve; also: potency is read from the fitted curve at half-maximal effect; actives are rising curves; nearly all actives have a fitted effect of over 50% in size
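Read-out: OD600 growth recovery of NS1-expressing budding yeast. Cells grown overnight at 30C in -URA glucose medium, washed, resuspended and diluted 1:100 in 2% galactose assay medium, pH 6.0. Same strain lacking NS1 served as positive control.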
Pf growth 48h = inhibits P. falciparum growth in the first generation, 48 h; P. falciparum luciferase growth in erythrocytes, 48 h; Potency, µM (titrated, usually from 28.7 µM), for inactives: top-dose activity change, negative = inhibition, usual class: inhibitors; 310,000 compounds, 5.9% hits; also: potency is read from the fitted curve at half-maximal effect; % is scaled to controls: 0 for no effect and ±100 for the full control effect
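Growth was read as firefly luciferase luminescence after a 48 h, 37 C, 5% CO2 exposure of compounds to reporter-bearing P. falciparum cultures (0.1% parasitemia, 2% hematocrit final) in Albumax-supplemented RPMI 1640.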
Shiga inhibitor = inhibitors of Shiga toxin in Vero cells. Vero cells, Shiga toxin protein synthesis inhibition reporter. inhibition, % at 38.7 µM. 290,000 compounds, 9.2% hits. AID 2315; in the data active = inhibition mostly above about 28%, no sharp cut-off; inactive = mostly below about 43%; also: 0% is about no effect
CHX counter = affects cycloheximide protein synthesis inhibition readout, counter-screen | cell reporter, cycloheximide protein synthesis inhibition counterscreen | max response, % | 300,000 compounds, 12% hits | AID 2314; in the data active = max response mostly above about 13%, no sharp cut-off; inactive = mostly below about 14%; also: read at 38.3 µM for the half of the compounds with a filed dose; 0% is about no effect
Pf growth 96h = P. falciparum growth inhibition at 96 hour, primary screen for plastid delayed-death inhibitors; P. falciparum luciferase reporter growth, 96 h; Potency, µM (top dose mostly 28.7 µM), inactives show top-dose activity change, negative = inhibition, most hits filed as inhibitors; 320,000 compounds, 6.9% hits; AID 504834; also: potency is read from the fitted curve at half-maximal effect; % is scaled to controls: 0 for no effect and ±100 for the full control effect
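Readout is luminescence from an integrated firefly luciferase in P. falciparum. Red cells, 2% hematocrit and 0.05% parasitemia final, were cultured with compound through two parasite generations (96 hours) at 37 C, 5% CO2.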
FBPA Giardia inh = Giardia lamblia aldolase inhibition | A8B2U2 | purified Giardia FBPA | Potency, µM (series often up to 59.6 µM), without a hit: at the top dose activity, negative = inhibition, actives largely listed as inhibitors | 290,000 compounds, 0.71% hits | AID 2451; also: potency is read from the fitted curve at half-maximal effect; % is scaled to controls: 0 for no effect and ±100 for the full control effect; nearly all actives have a fitted effect of over 55% in size
Target sequence (A8B2U2 whole entry, looked up): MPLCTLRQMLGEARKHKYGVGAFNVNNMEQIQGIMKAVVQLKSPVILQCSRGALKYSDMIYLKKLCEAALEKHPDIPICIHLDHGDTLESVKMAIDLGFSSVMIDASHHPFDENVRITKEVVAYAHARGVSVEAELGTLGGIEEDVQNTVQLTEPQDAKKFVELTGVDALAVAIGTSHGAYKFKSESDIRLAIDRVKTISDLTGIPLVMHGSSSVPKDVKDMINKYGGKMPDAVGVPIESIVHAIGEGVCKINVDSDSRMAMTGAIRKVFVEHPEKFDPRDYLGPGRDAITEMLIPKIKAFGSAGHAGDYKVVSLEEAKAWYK
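Giardia FBPA (40 nM reagent) was preincubated 10 min at RT with compound (up to 57.5 uM final), then substrate plus GAPDH/TPI/NAD/arsenate coupling system with diaphorase/resazurin was added; resorufin fluorescence (525/598 nm) was read after 20 min.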
* hit, by the source's call; i = inactive; ? = inconclusive; nt = no result shown; [ ] = remark or other dose. Unless noted, calls follow the shape of the dose curve; as a rule, active = well fitted curve in the direction sought with a large enough effect; inconclusive = small, poorly fitted or top-dose-only effect, or another doubt; inactive = no such curve, though single readings can be large; an effect the other way counts as inactive or inconclusive.

SMILES	NS1 function inh	Pf growth 48h	Shiga inhibitor	CHX counter	Pf growth 96h	FBPA Giardia inh
Cc1cccc(NC(=O)c2ccco2)c1C	6%	4%	5	-3	10µM*	6%
CCCN1CCc2c(sc(NC(=O)c3ccc(S(=O)(=O)N4CCCC4)cc3)c2C(N)=O)C1	6%	9.3µM*	-8	-2	?	-4%
CCc1ccc(OCC(=O)NCCN(C)C)c(Br)c1	1%	-13%	16	11	-10%	1%
CN(C(=O)COC(=O)Cc1c(F)cccc1Cl)c1c(N)n(Cc2ccccc2)c(=O)[nH]c1=O	nt	?	nt	nt	12%	nt
Cc1cccc(-n2ncc3c(NCCCO)ncnc32)c1	-3%	nt	42	38*	225%	-6%
O=C(OCc1nc2ccccc2s1)c1cnccn1	-62%	137%	93*	32*	76%	4%
O=C(Nc1ccccc1F)c1ccc(CN2CCN(c3ccccc3)CC2)cc1	-19%	10%	16	12	?	11%
CCN(CC)S(=O)(=O)c1cccc(C(=O)N/N=C/c2c(C)nn(-c3ccccc3)c2Cl)c1	9%	?	-15	-1	-13%	-3%
N#C/C(=N\Nc1cccc(F)c1)C(=N)N1CCCCCC1	nt	i	41*	26*	?	-5%
CN(Cc1ccccc1)S(=O)(=O)c1ccc(Cl)c(C(=O)NCc2cccnc2)c1	nt	?	nt	nt	-2%	nt
CCC(C)[C@H](NS(=O)(=O)c1ccc(C)cc1)C(=O)N1CCC(C(=O)N2CCC(C(=O)OC)CC2)CC1 (some centres undefined)	-22%	-27%	10	-1	-27%	-3%
C#CCOCCOCCOCCNc1nc(N2CCN(C(=O)CCCCCCCCCCNC(=O)[C@@H](CCSC)n3cc(CCO)nn3)CC2)nc(N2CCN(C(=O)CCCCCCCCCCNC(=O)[C@H](CCC(=O)O)n3cc(CCCCCN)nn3)CC2)n1	nt	5.2µM*	nt	nt	10µM*	nt
COc1cc(Cl)ccc1OCc1cc(C(=O)NC(C)Cc2cccnc2)no1 (centres undefined)	-45%	8%	53*	48*	14%	nt
COc1ccc(NC(=O)Cn2cc(S(=O)(=O)N3CCN(c4ccccc4F)CC3)c3ccccc3c2=O)cc1Cl	nt	nt	19	17	nt	nt
COCCNC(=S)Nc1ccc2nsnc2c1	-3%	36%	-19	16*	21%	?
Cc1nnc2sc(-c3ccncc3)nn12	3%	?	24	7	0%	10%
O=C1C2C3C=CC(CO)(O3)C2C(=O)N1c1ccc(-c2ccccc2)cc1 (centres undefined)	-163%	46%	46	23*	14%	-11%
Cc1ccc(Cl)cc1NC(=O)COC(=O)C12CC3CC(CC(C3)C1)C2	1%	3.7µM*	36	-3	7.4µM*	0%
O=C(NNc1nc2cc3c(cc2s1)OCO3)c1ccccc1	28%	64%	90*	61*	53%	3%
Cc1cc(C)c(NC(=O)C2C3/C=C\CCCCC32)c(C)c1 (centres undefined)	-11%	38%	-13	1	126%	8%
Cc1ccc(S(=O)(=O)N2CCN(C(=O)n3ccnc3)CC2)cc1	nt	?	nt	nt	7.4µM*	nt
Cn1c(N/N=C/c2cc3ccccc3nc2Cl)nc2ccccc21	-24%	?	78*	31	?	-20%
CCCC(=O)Nc1cccc(NC(=O)c2ccc3c(c2)OCO3)c1	-11%	28%	38	13	37%	-6%
COC(=O)c1c[nH]c(=O)c2ccccc12	4%	35%	-16	-1	?	2%
Cc1sc(NC(=O)C2CSC3(C)CCC(=O)N23)nc1-c1ccc(F)cc1 (centres undefined)	1%	?	-10	1	?	3%
SMILES	NS1 function inh	Pf growth 48h	Shiga inhibitor	CHX counter	Pf growth 96h	FBPA Giardia inh
CC(C)OC(=O)CSc1nnc(-c2cnccn2)n1-c1ccc(Cl)cc1	-94%	?	-12	7	15µM*	2%
Cc1c(Cl)c([N+](=O)[O-])nn1CCCC(=O)NCCc1ccccc1	nt	41%	102*	31*	7.4µM*	1%
C[C@]12CCC3C(CC[C@]4(O)C[C@@H](O)CC[C@]34C=O)[C@@]1(O)CC[C@@H]2C1=CC(=O)OC1 (some centres undefined)	nt	nt	nt	nt	nt	3%
O=C(CN1CCCCCC1)Nc1ccc(Br)cc1	2%	nt	40	24*	?	7%
O=C(O)[C@H]1C2c3ccccc3C(c3ccccc32)[C@@H]1C(=O)NCC1CC1	-9%	nt	nt	nt	nt	nt
Brc1ccccc1-c1nc(-c2ccccc2)no1	0%	296%	79*	55*	280%	0%
CCCCn1c(N)c(N(CC)C(=O)C2=NN(c3ccccc3)C(=O)CC2)c(=O)[nH]c1=O	nt	0%	nt	nt	2%	nt
CCC(C)(C)NC(=O)C(c1ccc(OC)cc1)N(CCOC)C(=O)CCC(=O)Nc1nccs1 (centres undefined)	2%	-18%	-11	-2	?	0%
CCC(=C(CC)c1ccc(O)cc1)c1ccc(O)cc1	nt	nt	nt	nt	nt	4%[21.7 µM]
CN(C)C(=O)CSc1ncccc1-c1nc2ccccc2[nH]1	-5%	11%	-8	1	-21%	-23%
O=C(COc1ccc(Cl)cc1)NCc1nnc2c3ccccc3c(-c3ccccc3)nn12	7%	-20%	-5	-3	13µM*	3%
Cc1ccc2cc(CN(Cc3ccco3)S(=O)(=O)c3c(C)ccc4nsnc34)c(=O)[nH]c2c1	-27%	?	30	-2	4%	-2%
O=C(CCCN1C(=O)c2ccccc2C1=O)Nc1nc2ccccc2[nH]1	12%	-2%	-2	-3	0%	-4%
CC(Oc1ccc(Br)cc1)C(=O)Nc1nc(-c2ccccn2)cs1 (centres undefined)	-105%	7.4µM*	6	-3	3.7µM*	nt
Cc1ccc(NC(=O)CSc2nccn2Cc2ccccc2)cc1C	-59%	25%	99	48*	44%	-8%
COc1ccc(/C=C/C(=O)NC(=S)Nc2ccc(S(=O)(=O)N=C(N)N)cc2)cc1OC	4%	39%	-13	7	?	3%
CS(=O)(=O)N1N=C(c2ccc(Cl)cc2)CC1c1cccs1 (centres undefined)	4%	nt	35	35*	3%	0%
O=C(CN1C(=O)NC2(CCCCC2)C1=O)Nc1ccc2c(c1)OCCCO2	nt	423%	nt	nt	480%	nt
Cc1cc(C)n2ncc(/C(N)=N/OC(=O)Nc3ccc(Cl)cc3)c2n1	-1%	6%	48	20*	31%	?
COc1ccccc1N(CCC#N)C(=O)COC(=O)CCC(=O)c1ccc(F)cc1	nt	-10%	nt	nt	-3%	nt
CC(C)CN1C(=O)c2ccc(C(=O)Nc3nccs3)cc2C1=O	-16%	10%	26	13	?	5%
CCOc1cccc2cc(-c3csc(NC(=O)CCC(=O)NCCCN4CCC(C)CC4)n3)c(=O)oc12	nt	195%	83*	41*	37%	-1%
